# Results as given in the supplement of paper PMC12067093, “Discovery and optimisation of a covalent ligand for TRIM25 and its application to targeted protein ubiquitination” (Chemical Science, 2025).
# Targets with the largest changes are over-represented here; the source holds about 21,000 in all.
# Compound: CC1Cc2ccccc2N1C(=O)C1CCCN(C1)C(=O)CCl (mixture of isomers) [TRIM25 ligand 11 (diastereomer mixture)]
# Experiment: probe-labelled cysteine peptide fold change vs DMSO (competition) (log2 fold change); higher = less target engagement (more negative = stronger competition)
# Conditions: THP-1, incubation time: 4 h
# 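Note: competitive chemoproteomic profiling in live THP-1 cells with an iodoacetamide desthiobiotin (IA-DTB) probe, comparing probe-labelled peptide intensities in compound-treated cells against DMSO-treated controls.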
# Sequence of UniProt Q6P4R8 (Q6P4R8 whole entry): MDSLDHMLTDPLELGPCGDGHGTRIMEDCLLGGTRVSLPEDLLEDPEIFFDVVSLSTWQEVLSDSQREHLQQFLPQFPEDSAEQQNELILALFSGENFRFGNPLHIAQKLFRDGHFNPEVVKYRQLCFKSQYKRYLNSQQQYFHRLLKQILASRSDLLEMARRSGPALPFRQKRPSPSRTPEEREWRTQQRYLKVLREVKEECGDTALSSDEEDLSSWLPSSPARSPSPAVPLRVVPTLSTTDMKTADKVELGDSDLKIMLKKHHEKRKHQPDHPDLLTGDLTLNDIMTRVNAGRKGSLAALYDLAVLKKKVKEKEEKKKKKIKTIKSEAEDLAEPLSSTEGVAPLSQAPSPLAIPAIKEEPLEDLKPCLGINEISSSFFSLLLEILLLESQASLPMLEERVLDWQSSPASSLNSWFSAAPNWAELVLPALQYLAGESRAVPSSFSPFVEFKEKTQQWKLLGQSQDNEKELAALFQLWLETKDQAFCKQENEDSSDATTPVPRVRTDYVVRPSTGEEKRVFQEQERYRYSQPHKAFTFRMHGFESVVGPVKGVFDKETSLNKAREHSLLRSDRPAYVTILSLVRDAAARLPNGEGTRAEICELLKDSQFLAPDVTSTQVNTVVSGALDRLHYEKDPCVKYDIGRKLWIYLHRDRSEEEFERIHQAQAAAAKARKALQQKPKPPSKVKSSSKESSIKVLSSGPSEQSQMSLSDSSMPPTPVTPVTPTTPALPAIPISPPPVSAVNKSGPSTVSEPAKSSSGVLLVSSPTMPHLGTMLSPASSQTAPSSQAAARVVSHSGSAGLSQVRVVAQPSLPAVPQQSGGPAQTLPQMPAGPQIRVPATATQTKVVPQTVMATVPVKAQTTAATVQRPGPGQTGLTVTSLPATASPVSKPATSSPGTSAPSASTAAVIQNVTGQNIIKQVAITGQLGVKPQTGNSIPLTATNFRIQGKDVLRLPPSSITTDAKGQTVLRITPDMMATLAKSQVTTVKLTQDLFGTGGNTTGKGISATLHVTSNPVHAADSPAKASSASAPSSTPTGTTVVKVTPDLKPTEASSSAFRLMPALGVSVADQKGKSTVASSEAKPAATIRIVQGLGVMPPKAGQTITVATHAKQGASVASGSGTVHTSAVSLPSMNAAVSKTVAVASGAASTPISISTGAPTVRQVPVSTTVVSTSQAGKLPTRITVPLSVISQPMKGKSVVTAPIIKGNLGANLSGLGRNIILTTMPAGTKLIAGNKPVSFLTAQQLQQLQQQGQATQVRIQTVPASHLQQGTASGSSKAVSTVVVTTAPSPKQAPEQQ
# Sequence of UniProt Q96PY6 (Q96PY6 whole entry): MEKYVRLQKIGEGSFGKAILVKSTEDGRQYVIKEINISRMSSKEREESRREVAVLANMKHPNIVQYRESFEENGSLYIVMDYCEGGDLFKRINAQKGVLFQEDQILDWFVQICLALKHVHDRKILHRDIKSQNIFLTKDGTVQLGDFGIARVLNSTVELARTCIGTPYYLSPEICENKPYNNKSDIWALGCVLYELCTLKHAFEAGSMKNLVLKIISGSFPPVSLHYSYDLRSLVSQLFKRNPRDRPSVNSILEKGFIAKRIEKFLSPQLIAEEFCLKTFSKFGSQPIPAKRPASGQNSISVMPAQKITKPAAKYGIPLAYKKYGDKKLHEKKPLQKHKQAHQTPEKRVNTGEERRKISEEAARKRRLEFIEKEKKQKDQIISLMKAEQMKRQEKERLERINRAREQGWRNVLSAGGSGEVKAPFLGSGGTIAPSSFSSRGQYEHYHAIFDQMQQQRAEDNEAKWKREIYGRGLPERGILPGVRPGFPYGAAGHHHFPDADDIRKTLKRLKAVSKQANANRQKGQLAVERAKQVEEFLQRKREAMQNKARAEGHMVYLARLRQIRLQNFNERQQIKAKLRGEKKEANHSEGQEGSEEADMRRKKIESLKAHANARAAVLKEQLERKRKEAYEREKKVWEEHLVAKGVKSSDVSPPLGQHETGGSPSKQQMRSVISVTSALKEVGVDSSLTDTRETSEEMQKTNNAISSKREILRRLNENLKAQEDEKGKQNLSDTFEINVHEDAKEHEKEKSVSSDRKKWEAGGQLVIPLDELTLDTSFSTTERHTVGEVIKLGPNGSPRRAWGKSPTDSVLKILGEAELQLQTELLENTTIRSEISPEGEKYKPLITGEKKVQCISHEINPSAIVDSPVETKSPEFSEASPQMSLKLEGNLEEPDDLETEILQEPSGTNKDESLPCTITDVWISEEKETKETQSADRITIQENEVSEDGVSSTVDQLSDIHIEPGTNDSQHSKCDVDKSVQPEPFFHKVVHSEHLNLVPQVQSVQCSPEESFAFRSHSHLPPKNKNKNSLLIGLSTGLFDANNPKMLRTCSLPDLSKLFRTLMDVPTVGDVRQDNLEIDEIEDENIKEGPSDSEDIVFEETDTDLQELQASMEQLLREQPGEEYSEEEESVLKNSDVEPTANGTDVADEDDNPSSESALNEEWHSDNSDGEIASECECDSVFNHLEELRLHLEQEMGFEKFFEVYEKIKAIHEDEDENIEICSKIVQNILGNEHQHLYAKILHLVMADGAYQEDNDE
# Sequence of UniProt P52948 (P52948 whole entry, looked up): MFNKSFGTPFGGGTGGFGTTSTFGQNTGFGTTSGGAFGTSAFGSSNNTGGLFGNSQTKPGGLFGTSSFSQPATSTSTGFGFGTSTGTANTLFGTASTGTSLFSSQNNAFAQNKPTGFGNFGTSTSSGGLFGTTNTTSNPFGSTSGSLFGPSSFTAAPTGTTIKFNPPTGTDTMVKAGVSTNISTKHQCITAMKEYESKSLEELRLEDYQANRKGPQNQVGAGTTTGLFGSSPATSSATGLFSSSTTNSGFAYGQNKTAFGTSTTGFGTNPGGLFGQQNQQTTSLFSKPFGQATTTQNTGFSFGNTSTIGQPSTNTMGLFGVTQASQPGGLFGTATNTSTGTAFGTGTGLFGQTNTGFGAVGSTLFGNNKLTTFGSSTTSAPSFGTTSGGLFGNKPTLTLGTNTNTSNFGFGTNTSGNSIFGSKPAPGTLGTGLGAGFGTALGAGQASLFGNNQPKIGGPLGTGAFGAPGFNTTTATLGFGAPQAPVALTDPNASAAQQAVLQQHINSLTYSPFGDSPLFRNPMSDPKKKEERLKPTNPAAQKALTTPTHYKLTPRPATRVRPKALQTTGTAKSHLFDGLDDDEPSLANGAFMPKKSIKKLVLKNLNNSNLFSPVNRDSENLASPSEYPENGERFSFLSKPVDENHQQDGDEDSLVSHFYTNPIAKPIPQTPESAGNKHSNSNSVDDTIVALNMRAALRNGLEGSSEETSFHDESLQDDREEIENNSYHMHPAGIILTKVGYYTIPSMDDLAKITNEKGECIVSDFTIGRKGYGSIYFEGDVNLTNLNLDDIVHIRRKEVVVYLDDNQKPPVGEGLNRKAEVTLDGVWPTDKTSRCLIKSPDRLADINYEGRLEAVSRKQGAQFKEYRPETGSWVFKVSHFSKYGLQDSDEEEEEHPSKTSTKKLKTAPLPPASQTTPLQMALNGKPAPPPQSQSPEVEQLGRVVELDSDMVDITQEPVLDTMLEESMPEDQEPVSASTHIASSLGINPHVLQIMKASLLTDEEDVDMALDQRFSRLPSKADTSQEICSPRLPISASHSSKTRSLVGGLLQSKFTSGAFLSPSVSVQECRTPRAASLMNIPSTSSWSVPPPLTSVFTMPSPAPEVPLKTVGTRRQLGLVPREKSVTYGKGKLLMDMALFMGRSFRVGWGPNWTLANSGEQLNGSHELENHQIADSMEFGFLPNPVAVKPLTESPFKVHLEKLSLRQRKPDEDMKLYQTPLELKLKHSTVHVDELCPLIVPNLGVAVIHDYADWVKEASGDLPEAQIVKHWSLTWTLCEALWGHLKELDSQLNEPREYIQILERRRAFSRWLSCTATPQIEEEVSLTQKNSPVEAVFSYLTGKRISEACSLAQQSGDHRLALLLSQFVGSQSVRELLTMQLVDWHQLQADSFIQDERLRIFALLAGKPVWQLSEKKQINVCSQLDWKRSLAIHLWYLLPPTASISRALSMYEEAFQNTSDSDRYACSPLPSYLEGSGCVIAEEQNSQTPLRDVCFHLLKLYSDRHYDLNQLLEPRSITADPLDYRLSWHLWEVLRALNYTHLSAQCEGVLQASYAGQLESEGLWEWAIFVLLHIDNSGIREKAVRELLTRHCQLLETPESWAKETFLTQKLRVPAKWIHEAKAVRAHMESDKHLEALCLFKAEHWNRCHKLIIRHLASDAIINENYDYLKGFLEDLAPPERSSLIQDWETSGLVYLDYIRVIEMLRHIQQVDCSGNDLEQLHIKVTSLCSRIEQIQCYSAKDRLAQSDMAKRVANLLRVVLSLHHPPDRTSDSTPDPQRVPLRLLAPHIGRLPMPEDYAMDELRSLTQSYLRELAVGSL
# Sequence of UniProt P57721 (P57721 whole entry, looked up): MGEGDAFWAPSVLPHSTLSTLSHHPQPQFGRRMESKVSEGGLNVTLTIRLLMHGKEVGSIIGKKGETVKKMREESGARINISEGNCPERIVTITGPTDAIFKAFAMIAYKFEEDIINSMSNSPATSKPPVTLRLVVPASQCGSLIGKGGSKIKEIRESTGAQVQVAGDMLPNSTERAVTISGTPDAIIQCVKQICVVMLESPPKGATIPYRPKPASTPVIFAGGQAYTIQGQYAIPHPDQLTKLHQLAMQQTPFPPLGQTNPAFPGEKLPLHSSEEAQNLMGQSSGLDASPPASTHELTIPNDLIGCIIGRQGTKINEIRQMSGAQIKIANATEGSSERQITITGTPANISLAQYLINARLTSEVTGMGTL
# Sequence of UniProt P06748 (P06748 whole entry): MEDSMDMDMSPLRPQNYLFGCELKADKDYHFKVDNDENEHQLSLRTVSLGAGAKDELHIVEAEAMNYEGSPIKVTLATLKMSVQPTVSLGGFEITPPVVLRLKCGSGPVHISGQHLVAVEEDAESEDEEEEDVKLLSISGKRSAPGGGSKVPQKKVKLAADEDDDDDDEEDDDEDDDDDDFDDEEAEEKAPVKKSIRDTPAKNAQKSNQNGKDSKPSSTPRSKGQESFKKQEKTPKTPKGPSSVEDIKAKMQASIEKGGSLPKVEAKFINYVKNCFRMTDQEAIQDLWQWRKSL
Target,probe-labelled cysteine peptide fold change (10 µM),probe-labelled cysteine peptide fold change (50 µM)
P3H1_Q32P28_123_CLGPPAAHSLSEEMELEFR (UniProt Q32P28),0.411,0.646
NID1_P14543_679_EGSPDALQNPCYIGTHGCDTNAACRPGPR (UniProt P14543),0.112,-0.182
NUP98_P52948_1711_HIQQVDCSGNDLEQLHIK (UniProt P52948),0.207,0.108
NEK1_Q96PY6_276_FLSPQLIAEEFCLK (UniProt Q96PY6),0.0381,0.161
NUP133_Q8WUM0_700+702_EVSQVDTICECLLEHEEQVLR (UniProt Q8WUM0),0.507,0.631
NEDD4_P46934-4_4_ATCAVEVFGLLEDEENSR (UniProt P46934),-0.669,-0.509
NLRX1_Q86UT6_713_CTVVAAVLGSGR (UniProt Q86UT6),-0.136,0.223
NUDT4B_A0A024RBG1_28_AACLCFR<|>NUDT3_O95989_25_AACLCFR<|>NUDT10_Q8NFP7_24_AACLCFR<|>NUDT11_Q96G61_24_AACLCFR<|>NUDT4_Q9NZJ9_25_AACLCFR (UniProt Q9NZJ9+Q8NFP7+Q96G61+O95989),0.153,0.0838
PCBP3_P57721_141_LVVPASQCGSLIGK (UniProt P57721),-0.0567,-0.121
NUP93_Q8N1F7_328_CGDLLAASQVVNR (UniProt Q8N1F7),0.0268,0.221
PASK_Q96RG2_759+761_ELFFSDQTDQTSSNCSCATSELR (UniProt Q96RG2),0.0516,0.0688
OAS3_Q9Y6K5_350_AGCSGLGHPIQLDPNQK (UniProt Q9Y6K5),-0.0319,-0.0671
PALD1_Q9ULE6_631_IPMPDFCAPREEDFDQLLEALR (UniProt Q9ULE6),0.052,0.057
OTX1_P32242_340_LNFNSPDCLDYK (UniProt P32242),0.161,-0.0204
NVL_O15381_460_LPQAFDFCHLAHLTPGFVGADLMALCR (UniProt O15381),-0.219,-0.00784
ORC5_O43913_10_PHLENVVLCR (UniProt O43913),-0.0683,-0.0422
PARP1_P09874_908_SANYCHTSQGDPIGLILLGEVALGNMYELK (UniProt P09874),-0.146,-0.761
NDUFB7_P17568_90_HDWDYCEHR (UniProt P17568),0.161,0.191

Target,probe-labelled cysteine peptide fold change (10 µM),probe-labelled cysteine peptide fold change (50 µM)
OS9_Q13438_181_CDLNGRPR (UniProt Q13438),0.0235,0.139
NPM1_P06748_21_MEDSMDMDMSPLRPQNYLFGCELK (UniProt P06748),-0.279,-0.642
NCOA7_Q8NI08_487_GALDLETCEK (UniProt Q8NI08),-0.182,-0.181
NSD2_O96028_1102_KGEFVNEYVGELIDEEECMAR (UniProt O96028),-0.163,-0.0932
NDC1_Q9BTX1_9_ATAVSRPCAGR (UniProt Q9BTX1),0.00914,-0.136
NOL9_Q5SY16_219_WSMQNFSPQCSIVLLEHLK (UniProt Q5SY16),0.0873,0.0078
OSGEP_Q9NPF4_160_IFGETIDIAVGNCLDR (UniProt Q9NPF4),0.0104,-0.0314
PDLIM7_Q9NR12_370_MTWHVHCFTCAACK (UniProt Q9NR12),-0.0568,0.119
NUP43_Q8NFH3_222_VPLHCVDRHPNQQHVVATGGQDGMLSIWDVR (UniProt Q8NFH3),0.271,0.0847
PAICS_P22234_266_SESQCR (UniProt P22234),1.85,1.12
OSBPL9_Q96SU4_577_SILTVPWVELGGECNINCSK (UniProt Q96SU4),0.311,0.198
OPLAH_O14841_1053_DIPLNQGCLAPVR (UniProt O14841),-0.146,0.136
NFIX_Q14938_6_MYSPYCLTQDEFHPFIEALLPHVR (UniProt Q14938),0.072,-0.567
PAFAH1B2_P68402_206_ICKPLHELIMQLLEETPEEK (UniProt P68402),-0.486,-0.692
NFRKB_Q6P4R8_17_MDSLDHMLTDPLELGPCGDGHGTR (UniProt Q6P4R8),-0.196,-1.37
NIPBL_Q6KC79_304_GSRPPLILQSQSLPCSSPR (UniProt Q6KC79),0.204,0.00224
ORC3_Q9UBD5_158_LISQLMDCCVDIK (UniProt Q9UBD5),-0.0854,-0.134
P4HB_P07237_312_ILEFFGLKKEECPAVR (UniProt P07237),-0.567,-0.501
